Results published in PubChem BioAssay AID624483 (NMMLSC, 2012).
In all, about 360,000 compounds went through this assay and about 11,000 (3.1%) were called active. Another 2% or so got no clear call; they are omitted. This excerpt belongs to a sample that is enriched for actives. A number with no mark means an inactive call. Cut-off read from the data, not from the text of the source: active = fluorescence intensity above about 16000; inconclusive = no clear call, values can overlap the other calls; inactive = below that.

Experiment: counter-screen for toxin protease inhibitors: compound fluorescence, primary screen, artefact control for toxin protease inhibitor project, biochemical, multiplex microsphere, HTS (AID 624483)
Conditions: compound autofluorescence counterscreen, microsphere flow cytometry; stronger effect = higher value

SMILES | fluorescence intensity
Oc1ccc(-n2nnnc2SCc2c(F)cccc2Cl)cc1 | 3260
CCOC(=O)CC1=C(C(=O)OCC)C2(C(=O)N1)C(C(=O)OC)=C(N)Oc1ccccc12 (configuration not stated) | 4280
COC(=O)c1ccccc1NC(=O)C1CC(=O)N(c2ccc(OC)cc2)C1 (configuration not stated) | 3990
COc1ncnc2sc3c(c12)CCCC3 | 23600 (active)
COc1ccc(S(=O)(=O)Nc2cc(C)on2)cc1NC(C)=O | 4100
COC(=O)c1cc(OC)c(OC)cc1NC(=O)CSc1ccc(C)cc1 | 25800 (active)
Cc1ccc(S(=O)(=O)N2CCN(C(=O)CN3C(=O)NC(C)(c4ccc(Cl)cc4)C3=O)CC2)c(C)c1 (configuration not stated) | 3900
Cc1cc(Br)ccc1NC(=O)CCCOc1cc(=O)n(C)c2ccccc12 | 3350
C=CCN1C2CCCC1CC(NC(=S)Nc1cccc(OC)c1)C2 (configuration not stated) | 4340
Cc1cc(Br)cn2c(Cc3ccccc3C(F)(F)F)c(-c3ccc(Cl)cc3)nc12 | 5850
COc1ccc(S(=O)(=O)N2CCCCC2c2cc(C(=O)NCc3ccc(F)cc3)no2)cc1 (configuration not stated) | 2840
O=C(CN1CCOCC1)N/N=C/c1ccc(-c2ccc(Br)cc2)o1 | 6290
COc1ccc(OC)c(CN2C(=O)CCC2(C)c2nnnn2Cc2ccccc2)c1 (configuration not stated) | 5850
Cc1ccc(S(=O)(=O)N(C)CC(=O)OCC(=O)N2CC(=O)Nc3ccccc32)cc1 | 4160
CCOC(=O)c1ccc(-c2ccc3ncnc(N(C)Cc4sccc4C)c3c2)o1 | 3710
CCC/C(O)=C1\C(=O)CC(C)(C)CC1=Nc1ccccc1OC | 2780
Cc1cc(C)c2cc(CN(Cc3nnnn3Cc3ccc(F)cc3)C3CCCC3)c(=O)[nH]c2c1 | 22000 (active)
COC(=O)C1(C(=O)OC)C/C=C\CN(S(=O)(=O)c2ccccc2[N+](=O)[O-])CCC1 | 5420
Nc1ccccc1SCc1cc([N+](=O)[O-])cc2c1OCOC2 | 22000 (active)
CCCCNC(=O)CN1C(=O)NC(Cc2ccccc2)(Cc2ccccc2)C1=O | 5690
CCOc1c(Nc2cccc(Cl)c2)c(=O)c1=O | 4070
NC(Cc1ccccc1)c1csc(Nc2cc(Oc3ccccc3)ncn2)n1 (configuration not stated) | 3760
CCOC(=O)C1(CCOc2ccccc2)CCN(Cc2cc(OC)cc(OC)c2)CC1 | 3960
O=C(c1cccc(S(=O)(=O)N2CCOCC2)c1)N1CCOCC1 | 25300 (active)
COC(=O)C(C)Oc1ccc2c(-c3cccc([N+](=O)[O-])c3)cc(=O)oc2c1 (configuration not stated) | 21200 (active)

SMILES | fluorescence intensity
Cc1ccc(N)cc1-n1c(C)ccc1C | 9500
COC(=O)Nc1ccc(S(=O)(=O)N(C)CC(F)(F)C(F)F)cc1 | 3990
CCNC(=O)N1CCN(S(=O)(=O)c2ccc3c(c2)OCCCO3)CC1 | 5340
COc1ccc(C(NC(=O)C2CCN(CCCc3ccccc3)CC2)c2cccs2)cc1 (configuration not stated) | 3340
C=CCNCCCCOc1ccccc1 | 2600
COc1ccc(-c2cc(=O)oc3cc(OC(C)C(=O)Nc4ccc(CN5CCOCC5)cc4)ccc23)cc1 (configuration not stated) | 5340
CN(Cc1ccccc1)C(=O)C(=O)c1cn(CC(=O)N2CCCC2)c2ccccc12 | 5870
CCOc1cc(S(=O)(=O)NC2CC(C)(C)NC(C)(C)C2)ccc1F | 4220
O=[N+]([O-])c1ccc(NCCCN2CCOCC2)c(Cl)c1 | 22800 (active)
COc1ccc(C(C#N)N2N=C(C)CC2(C)C)cc1 (configuration not stated) | 4130
O=C(NCC1CCCO1)C(C(=O)c1ccccc1)n1cc(Cl)ccc1=O (configuration not stated) | 19700 (active)
Cc1ccc(C(=O)CSc2nc3ccccc3c(=O)n2N)o1 | 19100 (active)
Cc1cc(N=CC2=C(O)CCCC2=O)no1 | 3160
CCOc1cc2[nH]c(=O)n(Cc3ccc(C(=O)NCCCN4CCCC4=O)cc3)c(=O)c2cc1OCC | 4740
Cc1ccc(CN2CCN(c3ccccc3Cl)CC2)o1 | 3970
O=S(=O)(NCc1ccccn1)c1ccc(F)cc1 | 11500
CC(C)c1cccc(C(C)C)c1Nc1cn[nH]c1 | 6170
O=[N+]([O-])c1ccc(CN2CC(N3CC=CC3)CS2(=O)=O)cc1 (configuration not stated) | 6550
O=C(CNC(=O)COc1ccccc1)NCCc1ccccn1 | 3410
C[N+](C)(C)CCNC(=O)c1c[nH]c2ccccc12 | 5520
COC(=O)c1sc(=S)n(-c2ccccc2)c1N | 20900 (active)
COc1ccc(-c2cc3c(c4c2ccn4C)C2CCC3C2)cn1 (configuration not stated) | 2710
COc1ccc2c(c1)C(C)=CC(C)(C)N2C(=O)CNCc1ccc2c(c1)OCO2 | 21400 (active)
Cc1cccc(-n2c(N)c(C(=O)N3CCN(C)CC3)sc2=S)c1 | 2920
COc1ccc(OC)c(Cc2nnc(CCC(=O)NC3CCCC3)o2)c1 | 2020

SMILES | fluorescence intensity
CCc1nc2c(OCCOc3ccc(F)cc3)cccn2c1N(C)C(=O)c1ccccc1F | 3010
CCN(CC)C(=O)CSc1nc2ccccc2o1 | 2780
COc1ccccc1NC(=O)C1=C(C)Nc2ncnn2C1c1ccc(C)o1 (configuration not stated) | 2690
Cc1cc(C(=O)N2CCN(c3ccccn3)CC2)c(C)o1 | 21600 (active)
C=CCc1cccc2cc(C(=O)Nc3ccc(NC(C)=O)cc3)c(=O)oc12 | 4060
O=C(c1ccco1)N1CCN(C(=O)C2c3ccccc3Oc3ccccc32)CC1 | 10300
Cc1ccc(S(=O)(=O)/N=S(\C)C(C)C)cc1 (configuration not stated) | 2730
CS(=O)(=O)N(CC(=O)N1CCc2ccccc2C1)c1ccc(Br)cc1 | 4000
Cc1ccccc1C(=O)Nc1ccccc1NC(=O)c1ccccc1C | 3760
c1ccc(COc2ccccc2CNCc2cccnc2)cc1 | 7500
CCc1c(O)nc(SCC(=O)Nc2ccccc2)n(C(C)CC)c1=O (configuration not stated) | 9640
CCCCCc1c(-c2cccc(Br)c2)ncn1CCc1ccccc1OC | 5900
CCc1nc2c(OCCC3CCCCC3)cccn2c1N(C)C(=O)c1ccco1 | 3130
CC(=O)N1CCC(N(C(=O)Nc2ccc(Cl)cc2)C(C)C)CC1 | 4610
O=C(CN1CCN(C/C=C/c2ccccc2)CC1)Nc1ccc(F)cc1F | 4560
O=S1(=O)CC(NCc2ccccc2)C(Nc2ccc(Cl)cc2)C1 (configuration not stated) | 3670
COCCNC(=O)C1CCCN(Cc2ccccc2Cl)CC1 (configuration not stated) | 3660
COc1cccc(N2CCN(C3CC(=O)N(c4ccc(Cl)cc4)C3=O)CC2)c1 (configuration not stated) | 2900
CC(=O)c1ccc(Nc2nc(C(N)c3ccccc3Cl)cs2)cc1 (configuration not stated) | 3780
O=C(NCCCN1CCCCCC1)c1ccc(N2CCCC2=O)cc1 | 3260
Nc1nc2c(ncn2[C@@H]2O[C@H](CNS(=O)(=O)N3CCc4ccccc4C3)[C@@H](O)[C@H]2O)c(=O)[nH]1 | 5780
COc1ccc(CCn2c(O)c(C=NCCCn3ccnc3)c(=O)[nH]c2=O)cc1OC | 22700 (active)
CC(C)(CCl)C(=O)Nc1ccc(Sc2ccc(F)cc2)cc1 | 20700 (active)
C#Cc1cc(N2CCN(C(=O)c3ccoc3)CC2)n2nc(-c3cccc(Cl)c3)cc2n1 | 4220
CCS(=O)(=O)Nc1ccc(C2=NN(S(=O)(=O)c3ccc(F)cc3)C(c3ccco3)C2)cc1 (configuration not stated) | 17100 (active)

SMILES | fluorescence intensity
O=C(Cc1ccc(-n2c(=O)[nH]c3ccccc3c2=O)cc1)N1CCN(c2cccc(Cl)c2)CC1 | 22000 (active)
CCCCNC(=O)C[C@@H]1C[C@@]2(C(=O)OCC)CCC=C2N(Cc2ccco2)C1=O | 6060
Nc1nc(SCCOc2ccccc2)n[nH]1 | 6950
CCOc1cc2[nH]c(=S)n(CCCN3CCCC3=O)c(=O)c2cc1OCC | 5800
Cc1nc(-c2ccccc2)cn2c1nc1ccccc12 | 2360
COc1ccc(CNc2nc(NCc3ccc(OC)cc3)c3ncn(C4CCCC4)c3n2)cc1 | 4490
COc1ccccc1OCC(=O)O/N=C(\N)c1ccccn1 | 6210
CCCC(NS(=O)(=O)c1ccc(OC)cc1)C(=O)O (configuration not stated) | 20900 (active)
CC(C)CC(NC(=O)C1CCCN1C(=O)[C@@H](C)NC(=O)OCc1ccccc1)C(=O)NCC(N)=O (some centres not stated) | 3990
CCN(CC)CCNC(=O)c1ccc(NC(=O)c2cc(-c3ccncc3)nc3ccccc23)cc1 | 5900
CC(C)(C)C1CCC(=O)N2CCC[C@]2(c2ccccc2)C1 (some centres not stated) | 5900
CC(Oc1ccc(Cl)cc1)C(=O)Nc1ncccn1 (configuration not stated) | 6780
NCCCCC(C(=O)O)N(C(=O)OCc1ccccc1)C(=O)OCc1ccccc1 (configuration not stated) | 4320
Cc1cc(Nc2ccc(C(=O)N3CCCCC3)cc2)c2cccc(C)c2n1 | 3660
COc1cc(/C=C(/NC(=O)c2ccccc2)C(=O)Nc2cccc(O)c2)c([N+](=O)[O-])cc1OC | 11300
COc1ccc(S(=O)(=O)NC(C)C(=O)N2CCCCCC2)cc1 (configuration not stated) | 3500
CNc1nc2c(C)cccn2c(=O)c1C=Nc1ccc(OC)cc1 | 4140
CCOC(=O)C1CCCCN1Cc1ccc(OC)c(OC)c1OC (configuration not stated) | 21900 (active)
CCn1ncc(C2=NOC(C(=O)Nc3ccccc3C(=O)OC)C2)c1C (configuration not stated) | 21900 (active)
Cc1ccc(Cc2c(-c3ccco3)nc3ccc(Cl)cn23)cc1 | 5920
CC1(Cc2ccccc2C#N)C(=O)Nc2ccc(-c3ccc4[nH]ccc4c3)cc21 (configuration not stated) | 3220
CCCCOc1ccc(NC(=O)CSCC(=O)OCC)cc1 | 21000 (active)
